Screening results: PubChem, several laboratories
Rows were chosen to be rich in hits. Some 2.9% of all compounds tested hit in one or more screens of this group.
DNA FID counter = compounds displacing fluorescent DNA intercalator, primary screen, artefact control for HCV NS3 helicase inhibitor project, biochemical, FID fluorescence; DNA fluorescent intercalator displacement; inhibition, % at 7.9 µM; 290,000 tested, 0.17% active; AID 1845, 2009; in the data active means inhibition above about 37%;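 further: 0% = vehicle and 100% = reference compound; higher means more ethidium bromide displaced from hairpin DNA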
MEKK3 PB1 HTS = modulators of MEKK3-MEK5 PB1 binding, primary screen, biochemical, wildtype MEKK3, multiplex bead flow cytometry, Alexa488-MEK5; Mitogen-activated protein kinase kinase kinase 3 (Homo sapiens), Q99759; bead-based flow cytometry, Alexa488-MEK5 binding to MEKK3; actives lie on both sides; 0 = blocked by unlabeled MEK5, 100 = vehicle; binding response (% of control), % at 10 µM; 290,000 tested, 1.4% active; AID 1529, 2009;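 active means binding response more than 3 SD above or below the average of its plate-row segment, actives on both sides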;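 further: Alexa488 bead fluorescence after subtracting the streptavidin-only scavenger bead signal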
Target sequence (Q99759 whole entry, looked up): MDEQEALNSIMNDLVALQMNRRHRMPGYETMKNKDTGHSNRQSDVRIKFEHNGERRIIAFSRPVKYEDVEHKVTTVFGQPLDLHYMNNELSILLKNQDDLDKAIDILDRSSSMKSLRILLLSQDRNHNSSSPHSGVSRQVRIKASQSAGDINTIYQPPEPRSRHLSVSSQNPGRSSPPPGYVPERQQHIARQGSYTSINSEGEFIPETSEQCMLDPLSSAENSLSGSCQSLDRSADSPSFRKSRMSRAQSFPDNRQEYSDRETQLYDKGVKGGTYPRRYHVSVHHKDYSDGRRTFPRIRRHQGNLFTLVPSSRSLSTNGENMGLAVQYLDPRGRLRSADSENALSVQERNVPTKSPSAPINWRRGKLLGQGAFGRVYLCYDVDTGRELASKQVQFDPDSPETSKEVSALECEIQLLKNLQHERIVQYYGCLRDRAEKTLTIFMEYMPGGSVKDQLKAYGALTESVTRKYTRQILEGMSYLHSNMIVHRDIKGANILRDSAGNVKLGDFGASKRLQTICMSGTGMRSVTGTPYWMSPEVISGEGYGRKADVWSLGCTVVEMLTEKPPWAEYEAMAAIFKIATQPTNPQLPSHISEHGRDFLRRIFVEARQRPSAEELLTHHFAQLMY
MEKK2 WT-MEK5 = modulators of MEK5 binding to wildtype MEKK2, primary screen, biochemical, multiplex bead flow cytometry, Alexa488-MEK5 | Mitogen-activated protein kinase kinase kinase 2 (Homo sapiens), Q9Y2U5 | binding response (% of control), % at 10 µM | Alexa488-MEK5 binding to MEKK2 WT; actives lie on both sides | 290,000 tested, 1.1% active; in the data active means binding response below about 67% or above about 130%
MEKK2 mut-MEK5 = MEK5 binding signal on mutant MEKK2 PB1, primary screen, biochemical, multiplex bead flow cytometry, Alexa488-MEK5; Alexa488-MEK5 binding to MEKK2 mutant; percent response, % at 10 µM; 290,000 tested, 0.35% active; in the data active means percent response above about 24%, passing the limit was not always enough
dFosB act = activators of delta FosB homodimer, primary screen, biochemical, fluorescence polarization, TAMRA-CDK5 oligo, single point; Protein FosB (Mus musculus), P13346; purified delta FosB; percent of positive-control signal above neutral wells; activation, % at 25 µM; 340,000 tested, 0.99% active; AID 493131, 2011;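 active means mean activation above about 17%, with every replicate also reaching it, limit read from the data, passing the limit was not always enough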
MEKK2wt confirm = modulators of MEK5 binding to wildtype MEKK2, confirmation, biochemical, single concentration, multiplex bead flow cytometry; shares compounds with MEKK3 PB1 HTS; Alexa488-MEK5 binding to MEKK2 WT; actives lie on both sides; binding response (% of control), % at 10 µM; 5,900 tested, 2.4% active; AID 1892, 2009; in the data active means binding response below about 16% or above about 210%; inactive means in between
MEKK2mut-MEK5 = mutant MEKK2 PB1-MEK5 binding signal retest – biochemical, single concentration, multiplex bead flow cytometry, confirmation; shares compounds with MEKK3 PB1 HTS; Alexa488-MEK5 binding to MEKK2 mutant; AID 1893, 2009; 5,900 tested, 2% active; percent response, % at 10 µM; in the data active means percent response mostly above about 71%, no sharp cut-off; inactive means mostly below about 38%;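 further: higher means compound restores mutant binding toward wildtype level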
MEKK3 confirm = MEKK3 wild-type PB1 binding to MEK5, inhibitors, confirmation, biochemical, bead multiplex flow cytometry, single concentration, wildtype; shares compounds with MEKK3 PB1 HTS; Alexa488-MEK5 binding to MEKK3; hits give low values; binding response (% of control), % at 10 µM; 5,900 tested, 1.8% active; AID 1894, 2009;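 active means binding response below 72% of control, or above a set upper limit, though filed actives all read lower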;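 further: 100% = DMSO only wells and 0% = binding blocked by excess unlabeled MEK5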
Active calls of the source: *; ? = inconclusive; nt = no result shown; ! = a repeat was not active; [ ] = dose if it differs, or a comment.

SMILES	DNA FID counter	MEKK3 PB1 HTS	MEKK2 WT-MEK5	MEKK2 mut-MEK5	dFosB act	MEKK2wt confirm	MEKK2mut-MEK5	MEKK3 confirm
Nc1nc(CSC(=S)N2CCCCC2)nc(Nc2ccccc2)n1	-12.6	94.0	91.0	-4.0	2.5	nt	nt	nt
CC1(CCc2ccc3c(c2)OCO3)NCCc2c1[nH]c1ccccc21 (stereo unspecified)	17.3	107.0	139.0	25.0*	-6.8	131.0	14.0	105.0
Cc1ccc(S(=O)(=O)N2CCCOC2)cc1	-3.4	79.0*[inhibitor]	84.0	-8.0	-7.1	105.0	8.0	102.0
Oc1c(C=C2N=c3ccccc3=N2)sc(=S)n1C1CCCCC1	-0.7	114.0	53.0*![inhibitor]	-3.0	2.8	70.0	-13.0	97.0
Cc1nc2ccccn2c(=O)c1CCN1CCC(C(=O)c2ccc(F)cc2)CC1	5.1	88.0	95.0	4.0	-0.3	nt	nt	nt
Cc1cccc(NCC(=O)N/N=C/c2ccc(Br)cc2)c1	-1.6	47.0*[inhibitor]	48.0	-16.0	-2.5	98.0	2.0	103.0
COc1ccc2[nH]c3c(C)c4ccncc4c(C)c3c2c1	77.1*	118.0	177.0*	53.0*	7.9	243.0*	88.0*	111.0
CN(C)CCCN(C(=O)c1ccc(S(=O)(=O)N2CCOCC2)cc1)c1nc2cc3c(cc2s1)OCO3	25.0	100.0	106.0	4.0	-14.5	nt	nt	nt
CC1CCN(C(=O)CN(c2ccccc2)S(=O)(=O)N(C)C)CC1	-11.8	82.0	80.0	-18.0	-3.5	nt	nt	nt
O=C(NC1=NCCS1)C1COc2ccccc2O1 (stereo unspecified)	2.7	1.0*[inhibitor]	-1.0*[inhibitor]	-8.0	-5.5	98.0	1.0	99.0
COc1cc(C2C(C#N)=C(N)Oc3cc(O)ccc32)cc(OC)c1OC (stereo unspecified)	-2.5	10.0*[inhibitor]	13.0*[inhibitor]	-21.0	-4.4	95.0	-3.0	99.0
CCN(CC)S(=O)(=O)c1ccc(N2CCOCC2)c(NC(=O)c2cc(Cl)c3c(c2)OCO3)c1	nt	nt	nt	nt	-11.9	nt	nt	nt
COc1ccc(OCc2nc3c4cc(OC)c(OC)cc4nc(=S)n3[nH]2)cc1	-4.2	128.0*	106.0	1.0	?	105.0	4.0	105.0
CN(C#N)c1nc(Cl)nc(Nc2cccc(Cl)c2)n1	-12.0	144.0*	112.0	4.0	-1.3	102.0	-1.0	100.0
CCCNC(=O)c1cn(CC)c2cc(N3CCN(C)CC3)c(F)cc2c1=O	16.3	103.0	107.0	-1.0	-16.8	nt	nt	nt
COc1ccc(C2CC2/C(C)=N/OC(=O)c2ccc(F)cc2)cc1 (stereo unspecified)	-23.8	141.0*	125.0	4.0	-15.7	108.0	9.0	109.0
Cc1cc(N/N=C/c2ccc(Cl)cc2Cl)nc(NCc2ccccc2)n1	1.6	102.0	161.0*	38.0	?	164.0	38.0	105.0
O=C(Nc1nc2c(Cl)cccc2s1)C1CC1	-1.4	104.0	109.0	5.0	-9.0	nt	nt	nt
COc1cc2c(cc1NC(=S)Nc1cccc3ccccc13)oc1ccccc12	7.2	99.0	92.0	-3.0	11.4	nt	nt	nt
Cc1ccc(C)c(N(CC(=O)NCc2ccc3c(c2)OCO3)C(=O)CCC(=O)Nc2ccccn2)c1	-33.8	82.0*[inhibitor]	91.0	-8.0	-14.3	102.0	4.0	104.0
COCCn1c(SCC(=O)NCC2CCCO2)nc2c([nH]c3ccccc32)c1=O (stereo unspecified)	-22.6	103.0	109.0	9.0	-2.2	nt	nt	nt
Cc1cc2c(cc1S(=O)(=O)CCC(=O)NC1CCCCC1C)OCC(=O)N2 (stereo unspecified)	-6.6	103.0	102.0	-1.0	-5.2	nt	nt	nt
CC(=O)Nc1cccc(NC(=O)CSc2nc(C)c(C)c(C)c2C#N)c1	-16.5	92.0	93.0	-5.0	-5.1	nt	nt	nt
O/N=C1\CCCc2c1nc(-c1ccccc1F)n2O	1.6	130.0*	113.0	26.0	nt	120.0	7.0	105.0
CSc1ccc(S(=O)(=O)NCCCOC(C)C)cc1	-6.9	102.0	104.0	4.0	-1.0	nt	nt	nt
SMILES	DNA FID counter	MEKK3 PB1 HTS	MEKK2 WT-MEK5	MEKK2 mut-MEK5	dFosB act	MEKK2wt confirm	MEKK2mut-MEK5	MEKK3 confirm
CCOC(=O)[C@H]1[C@H]2COc3ccc(OC)cc3[C@@H]2N2C(=O)c3cc(F)c(F)cc3NC(=O)[C@@]12C	nt	nt	nt	nt	-1.2	nt	nt	nt
CCN1C(=O)/C(=C/C=C2\C=CN(CC)c3ccccc32)SC1=S	7.4	75.0*[inhibitor]	42.0*[inhibitor]	-6.0	-5.4	90.0	-5.0	102.0
Cc1ccc(CN(C)C(=O)COC(=O)CSc2cc(C)c3ccccc3n2)cc1	nt	nt	nt	nt	-19.9	nt	nt	nt
CC(=O)Nc1ccc(S(=O)(=O)NC2CC2)cc1	-4.9	94.0	99.0	-1.0	-1.9	nt	nt	nt
Cc1ccc(NC(=O)C(C)c2ccc(-c3ccccc3)c(F)c2)cc1 (stereo unspecified)	0.3	106.0	102.0	-1.0	7.0	nt	nt	nt
COc1ccc(C2=NNC(=O)CC2)cc1	2.2	102.0	97.0	-2.0	-0.9	nt	nt	nt
COc1cc(OC)cc(-c2nnc(NC(=O)Cc3ccc(F)cc3)o2)c1	-16.2	104.0	104.0	2.0	-2.2	nt	nt	nt
CC(C)OCC(O)CN1CCN(CCN2C(=O)c3cccc4cccc(c34)C2=O)CC1 (stereo unspecified)	20.0	101.0	100.0	3.0	?	nt	nt	nt
Cc1ccc(NC(=O)CN2C(=O)N/C(=C/c3ccc(C)o3)C2=O)cc1	-12.9	79.0	80.0	-10.0	1.9	nt	nt	nt
CCCCCCCCCCOC(=O)Cn1c(COc2ccc(OC)cc2)[n+](C)c2ccccc21	23.2	120.0	256.0*	80.0*	40.4*!	266.0*	79.0*	108.0
COc1cc(/C=N/NC(=O)/C(=C\c2ccc3c(c2)OCO3)NC(=O)c2ccccc2)ccc1O	-5.5	142.0*	103.0	1.0	-2.9	104.0	5.0	107.0
Cc1ccc(CNC(=O)C(=O)NCC2OCCN2C(=O)c2ccc(Cl)cc2)cc1 (stereo unspecified)	-32.8	104.0	99.0	2.0	-10.4	nt	nt	nt
CC(=O)Nc1ccc(S(=O)(=O)NCc2ccc3c(c2)cc(C)n3C)cc1	-20.3	70.0*[inhibitor]	50.0*[inhibitor]	-14.0	-11.3	90.0	-9.0	97.0
Cc1ccccc1S(=O)(=O)Cc1ccc(C(=O)O)o1	0.7	80.0*[inhibitor]	82.0	-13.0	7.0	107.0	14.0	108.0
CCOc1ccc(-c2nnc(-c3snc(-c4ccc(F)cc4)c3N=CN(C)C)o2)cc1	-0.2	102.0	96.0	4.0	-0.6	nt	nt	nt
